# Source: PubChem (National Center for Advancing Translational Sciences (NCATS))
# HEK293 tox: cytotoxicity counter-screen for GLP-1 receptor inverse agonists; Potency, µM (titrated, usually from 38.3 µM), hits mostly inhibitors; AID 624418; 0.13% of 410,000 active; HEK293 cAMP-luciferase reporter cells, luminescence, 24 h;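 also: loss of luciferase light is scored as toxicity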
#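 A 23 nL compound transfer followed 12 hours of cell culture at 37 deg C; exposure then lasted 24 hr. Luciferase assay detection reagent was dispensed and plates read for luminescence after a 12 min room-temperature wait.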
# GLP-1R agonist: agonists of human GLP-1 receptor. P43220. HEK293 GLP-1R CRE-luciferase, luminescence, 4-6 h; cells express a hypersensitive GLP-1R form. Potency, µM (titrated, usually from 45.6 µM), most hits filed as activators. 0.007% of 380,000 active
# Target sequence (P43220 whole entry, looked up): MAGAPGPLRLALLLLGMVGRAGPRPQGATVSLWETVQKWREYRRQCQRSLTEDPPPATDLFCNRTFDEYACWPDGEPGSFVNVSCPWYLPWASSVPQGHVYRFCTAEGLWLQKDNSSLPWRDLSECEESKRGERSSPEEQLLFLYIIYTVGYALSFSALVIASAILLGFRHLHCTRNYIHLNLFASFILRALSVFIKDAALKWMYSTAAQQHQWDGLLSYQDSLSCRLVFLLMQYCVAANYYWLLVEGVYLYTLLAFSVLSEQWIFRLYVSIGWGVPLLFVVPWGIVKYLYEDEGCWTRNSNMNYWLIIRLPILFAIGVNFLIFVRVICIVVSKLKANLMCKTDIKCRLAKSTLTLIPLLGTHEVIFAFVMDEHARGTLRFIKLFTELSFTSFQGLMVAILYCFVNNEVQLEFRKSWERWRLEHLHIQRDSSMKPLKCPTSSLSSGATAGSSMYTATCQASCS
# ClpP mod: qHTS Assay for Activators of ClpP. ATP-dependent Clp protease proteolytic subunit (Bacillus subtilis (strain 168)), P80244. purified B. subtilis ClpP, FRET peptide cleavage, 20 min. Potency, µM (highest dose often 57.5 µM). 1.9% of 340,000 active; active = well fitted falling curve with a large enough effect; inconclusive = small, poorly fitted or top-dose-only effect; inactive = no such curve, though single readings can be large or run the other way; also: the source files actives as falling curves though it sought activators and does not explain the sign; nearly all actives have a fitted effect of over 65% in size
# Target sequence (P80244 whole entry, looked up): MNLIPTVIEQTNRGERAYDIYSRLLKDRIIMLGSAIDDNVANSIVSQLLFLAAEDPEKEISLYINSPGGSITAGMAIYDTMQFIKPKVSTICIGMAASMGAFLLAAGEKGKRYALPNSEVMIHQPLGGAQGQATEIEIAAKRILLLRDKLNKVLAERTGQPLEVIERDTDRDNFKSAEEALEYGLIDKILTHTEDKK
#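 Purified B. subtilis ClpP, 10 microg/mL final in Tris/HCl pH8 with KCl, BSA, glycerol and Tween-20, cleaved an Abz/nitrotyrosine-quenched decapeptide. Fluorescence (ex 320, em 430) was read at 0 and 20 min at room temperature. Delta was normalized to 5.8 microM ADEP and DMSO/no-enzyme controls.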
# GLP1R inv ag: GLP-1 receptor (human) inverse agonism. P43220. 1.6% of 410,000 active. Potency, µM (top dose mostly 38.3 µM), usual class: inhibitors. HEK293 GLP-1R CRE-luciferase, luminescence, 24 h; GLP-1R form is constitutively active; also: nearly all actives have a fitted effect of over 55% in size
#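 Cells are plated, allowed 12 hours at 37 deg C, then treated with compounds for 24 hr before luciferase detection reagent is added and luminescence is read after 12 min at room temperature. The HEK293 line carries constitutively active GLP-1R with a cAMP-responsive reporter.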
# Numbers stand for hits; n = inactive; u = inconclusive; x = not tested or not shown. An excerpt weighted towards active compounds, which were near 3.2% of everything screened. Unless noted, calls follow the shape of the dose curve; as a rule, active = well fitted curve in the direction sought with a large enough effect; inconclusive = small, poorly fitted or top-dose-only effect, or another doubt; inactive = no such curve, though single readings can be large; an effect the other way counts as inactive or inconclusive.
SMILES,HEK293 tox,GLP-1R agonist,ClpP mod,GLP1R inv ag
CCOC(=O)c1c(NC(=O)COC(=O)CCOc2ccc(OCC)cc2)sc(C(=O)N(C)C)c1C,n,n,x,n
COc1ccc(C(=O)/C(=C/c2cccs2)c2nc3ccccc3o2)cc1,n,n,n,11.2µM
CS/C(=N\S(=O)(=O)c1cccs1)Nc1ccc(F)c(Cl)c1,n,n,20µM,n
Cc1cc(C)n2ncc(C(=O)NCc3ccccc3)c2n1,n,u,28µM,n
CCc1ccc(CNC(=O)CN2C(=O)CSc3ccc(S(=O)(=O)N4CCOCC4)cc32)cc1,n,x,n,n
COc1ccc(-n2c(=O)c3c4c(sc3n(Cc3ccc(C(C)(C)C)cc3)c2=O)CCC4)c(OC)c1,n,x,n,6.3µM
COc1cccc(CNC(=O)C(C)n2ccc3cc(S(=O)(=O)N4CCCCCC4)ccc32)c1 (centres undefined),n,n,n,13µM
O=C1CSC(c2cn(-c3ccccc3)nc2-c2cc3ccccc3o2)N1Cc1ccccc1 (centres undefined),n,n,n,u
O=S1(=O)CCS(=O)(=O)C1c1ccccc1,u,n,n,11µM
CCOc1ccc(-c2cnc(NCc3cccc(Cl)c3)n2C)cc1,n,n,n,n
COC(=O)c1c(C)oc(C)c1S(=O)(=O)N1CCCCC1,n,n,17.8µM,n
C=C(C)CNC(=S)N/N=C(\C)c1ccc(OC)cc1,u,n,n,5.6µM
O=C(c1ccccc1)c1ccc2nc(Nc3cc(Cl)ccc3O)c3nncn3c2c1,n,x,n,n
COC(=O)c1c(NC(=O)CS(=O)(=O)c2ccc(C)cc2)sc2c1CCCC2,n,x,n,n
COc1cc(-c2nc3ccc(C)cn3c2NCc2ccccc2)ccc1SC1CCCCC1,n,n,n,3.98µM
COc1ccc(N2CCN(C(c3ccccc3)c3nnnn3Cc3ccc(F)cc3)CC2)cc1 (centres undefined),n,n,n,13µM
C=CCN(c1ccccc1OC)S(=O)(=O)c1cccc(C(=O)OCC(=O)c2c[nH]c3ccccc23)c1,u,n,n,5.01µM
COc1cccc(CNS(=O)(=O)c2cn(C)cn2)c1,n,n,14µM,n
Oc1ccc(/C=N/Nc2ccccc2)cc1,n,n,x,u
c1ccc(CNc2nc(CN3CCOCC3)nc3scc(-c4ccccc4)c23)cc1,n,n,n,n
CCOC(=O)c1ccc(N2C(=O)c3n[nH]c(-c4ccco4)c3C2c2ccc([N+](=O)[O-])cc2)cc1 (centres undefined),u,n,n,7.1µM
CCCCCCCCCCCCCCCC[N+](C)(C)CC,n,n,n,11µM
O=C(NCCc1ccccc1)c1cc2ccccc2oc1=O,n,n,n,n
COc1cccc(NC(=O)CSc2nc(C)c(Cc3ccccc3)c(=O)[nH]2)c1,n,x,n,n
Cc1cc(C)c(Cn2cnc(-c3ccc([N+](=O)[O-])cc3)c2)c(C)c1,n,n,n,n
SMILES,HEK293 tox,GLP-1R agonist,ClpP mod,GLP1R inv ag
COc1ccc(C(C(=O)NC2CCCC2)N(Cc2ccccc2)C(=O)c2nsc(Cl)c2Cl)cc1 (centres undefined),n,n,n,u
CC(=O)/C=C/n1c(=S)oc2ccccc21,11.2µM,n,n,u
O=c1c2c3c(sc2nnn1Cc1ccc(Br)cc1)CCCC3,n,x,n,n
CC(C)OCCCn1c(=N)c(C(N)=S)cc2c(=O)n3ccccc3nc21,n,n,14.1µM,n
COC(=O)c1cc(NC(=O)[C@H](CCS(C)(=O)=O)N2Cc3ccccc3C2=O)cc(C(=O)OC)c1,n,n,n,n
CCNCc1cc(OCC)c(OCC(=O)NCCc2ccccc2)cc1Cl,n,n,n,u
COc1ccc(NC(=O)COC(=O)c2cc(SC)ccc2Cl)c(OC)c1,n,n,n,n
CCc1nc(N2CCCC2)c(C#N)c2c1CCCC2,n,n,20µM,n
Cc1cc[n+]2c3c(cccc13)CCC2,n,n,25µM,n
COc1ccc(-c2cn3c(n2)sc2cc(C(=O)N4CCCCC4)ccc23)cc1,n,x,n,n
Cc1oc(C(C)(C)C)cc1C(=O)N1CCN(C(c2ccccc2)c2ccccc2)CC1,n,n,x,7.94µM
CC(C)CCNC(=O)c1onc(CSc2ccc(F)cc2)c1C(=O)NCCC(C)C,n,n,n,u
Cc1ccc(C)c(NC(=O)CSc2nnc(-c3cc4occc4n3C)n2-c2ccccc2C)c1,n,x,n,11.2µM
Cc1c(Cl)cccc1NC(=O)Nc1nnc(N2CCCCCC2)s1,n,x,n,n
Clc1ccccc1-c1nnc2sc(-c3ccc4c(c3)OCO4)nn12,n,u,31.6µM,n
Cc1ccc(-n2c(=O)c3c4c(sc3n(Cc3cccc(Cl)c3)c2=O)CCC4)cc1C,n,x,n,n
Cc1cccc(OCC(=O)N(Cc2ccc(N(C)C)cc2)Cc2ccco2)c1C,n,x,n,10µM
COCCN(Cc1ccccc1)C(=O)c1cccc(S(=O)(=O)N2CCN(c3ccccc3)CC2)c1,n,n,x,10µM
CCc1cccc(NC(=O)C2CCN(S(=O)(=O)c3cccc(-c4noc(C)n4)c3)CC2)c1,n,x,n,u
CC(C(=O)Nc1ccccc1-c1ccccc1)N1CCCCC1 (centres undefined),n,n,n,10µM
CCc1ccccc1NC(=O)CSc1nnc(-c2nonc2NC(C)=O)n1C,n,x,n,n
COCCNC(=S)N/N=C(\C)c1ccc(OC)cc1,u,n,n,u
CCN1CCc2c(C#N)c(N3CCOCC3)nc(NCCO)c2C1,n,n,8.91µM,n
CCOC(=O)c1cnc(-n2nc(C)cc2C)nc1NNc1nc(C)cc(C)n1,n,n,n,n
Oc1cccc(C(Nc2ccccn2)c2ccc3cccnc3c2O)c1Cl (centres undefined),n,x,n,u
SMILES,HEK293 tox,GLP-1R agonist,ClpP mod,GLP1R inv ag
CCOc1ccc(CCNC(=O)c2cc3n(n2)CCCN(Cc2ccc(C)cc2)C3=O)cc1OCC,n,x,n,n
CC(C)(C)c1ccc(OCCC(=O)Nc2cccc(S(=O)(=O)N3CCCC3)c2)cc1,u,n,n,u
CN1CCc2c(sc3c2C(=O)NC(c2ccccn2)N3)C1 (centres undefined),n,n,15.8µM,n
Cc1ccc(NC(=O)CN2CCCN(Cc3ccccc3Cl)S2(=O)=O)c(C)c1,n,x,n,u
Cc1ccccc1NC(=O)Cn1c(=O)n(Cc2ccc3c(c2)OCO3)c(=O)c2ccc(C(=O)NC3CCCCC3)cc21,n,n,n,n
CC(C)c1ccc(NC(=O)c2cc3c([nH]c2=O)CC(C)(C)CC3=O)cc1,x,x,n,x
